Screening results deposited in PubChem BioAssay by several laboratories.
Only some compounds are listed: those with a hit (about 3.7% of all), similar ones and a draw of the others.
PfHsp90 set2 – growth inhibition of PfHsp90-expressing yeast, primary screen, antimalarial PfHsp90 inhibitor project, S. cerevisiae, BacTiter-Glo luminescence, single point, set 2; BacTiter-Glo ATP, 48 h; yeast lacking PDR1 and PDR3 efflux regulators; inhibition, % at 9.4 µM; actives 0.32% (n = 310,000); AID 504621, 2011;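 active = every replicate shows inhibition above about 80%, whatever the replicate mean, limit read from the data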
NALP3 yeast inh – NALP3 inflammasome inhibitors in reconstituted yeast, primary screen, luminescence, uHTS | Yeast reconstituted NLRP3/ASC/caspase-1, beta-gal luminescence, 24 h | inhibition, % at 10 µM | actives 0.39% (n = 330,000);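 active = inhibition of 50% or more; inactive = inhibition below 50%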
tim10-1 inh – growth inhibitors of tim10-1 mutant yeast, primary screen, luminescence, uHTS; S. cerevisiae tim10-1 ts strain growth, BacTiter-Glo, 24 h; inhibition, % at 20 µM; actives 2.2% (n = 330,000); AID 463190, 2010;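 active = inhibition of at least 40%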;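 also: mutant grown at 25 °C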
tim23-1 inh – growth inhibitors of tim23-1 mutant yeast, primary screen, luminescence, uHTS; S. cerevisiae tim23-1 growth, BacTiter-Glo luminescence, 24 h; inhibition, % at 20 µM; actives 1.3% (n = 330,000);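 active = growth inhibition of the mutant yeast at or above 50%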;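 also: temperature-sensitive mutant grown at 25 °C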
TIM10 inh – growth inhibitors of isogenic TIM10 control yeast, primary screen, counter-screen for tim10-1 yeast inhibitor project, luminescence, uHTS | inhibition, % at 10 µM | actives 1.4% (n = 330,000) | S. cerevisiae TIM10 strain growth, BacTiter-Glo luminescence, 24 h | AID 463195, 2010;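 active = inhibition of 40% or more at the single tested concentration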;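 also: wild-type TIM10 isogenic control strain grown at permissive 25 °C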
NALP3 confirm – NALP3 inhibitors retested in yeast, confirmation, luminescence, single concentration. inhibition, % at 10 µM. actives 81% (n = 1,300). shares compounds with NALP3 yeast inh. yeast expressing human NALP3; in the data active = inhibition above about 48%
Casp1 ASC ctr – CASP1-PYCARD signaling inhibition in yeast, confirmatory test, counterassay for NLRP3 inhibitor program, one-dose | shares compounds with NALP3 yeast inh | yeast expressing Caspase-1-ASC, luminescence counter screen | inhibition, % at 10 µM | actives 66% (n = 1,000)
NALP3 retest – NALP3 inhibitors in yeast, repeat test, confirmation, luminescence, single concentration, retest | shares compounds with NALP3 yeast inh | yeast expressing human NALP3, luminescence read-out | inhibition, % at 10 µM | actives 53% (n = 1,000)
tim10-1 confirm – growth inhibitors of tim10-1 mutant yeast, confirmation, single concentration, luminescence, S. cerevisiae | S. cerevisiae tim10-1 ts strain growth, BacTiter-Glo, 24 h | shares compounds with tim10-1 inh | actives 56% (n = 7,400) | inhibition, % at 20 µM;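 active = inhibition of yeast growth at or above a set limit in either of two repeat tests at 20 µM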;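 also: tim10-1 mutant grown at permissive 25 °C to find synthetic lethal compounds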
TIM10 conf – growth inhibitors of wild-type TIM10 yeast, confirmation, counter-screen for tim10-1 synthetic lethality project, single concentration, luminescence, S. cerevisiae | actives 63% (n = 4,600) | shares compounds with TIM10 inh | inhibition, % at 10 µM | S. cerevisiae tim10 strain growth, BacTiter-Glo luminescence, 24 h;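 active = inhibition of yeast growth at or above a set limit in either of two replicates at 10 µM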; also: this counterscreen used the strain with wild-type TIM10
tim23-1 conf – tim23-1 mutant yeast growth inhibitors, confirmation, luminescence, single concentration; inhibition, % at 20 µM; shares compounds with tim23-1 inh; S. cerevisiae tim23-1 growth, BacTiter-Glo luminescence, 24 h; AID 463218, 2010; actives 83% (n = 4,400);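 active = inhibition above about 39% in either of two replicate wells at 20 µM, limit read from the data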;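 also: temperature-sensitive tim23-1 mutant grown at 25 °C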
Large screens that a line does not name were inactive (follow-up assays come after a bar, where shown); ! = not confirmed by another sample. Rule as the data show it, unless noted: active = inhibition above about 50%; inactive = the rest.

COc1ccccc1Nc1nc(N)nc(CN2CCC(C)CC2)n1	none (no result: PfHsp90 set2)
CC1=NN(c2nc(-c3ccc(F)cc3)cs2)C(=O)C1	none
COc1ccc(C2NC(c3ccc(OC)c(OC)c3OC)C(C)C(=O)C2C)c(OC)c1OC (stereo not given)	none
O=C(CNc1cccc2ccccc12)N/N=C/c1ccc(OC(=O)/C=C/c2ccco2)cc1	none (no result: NALP3 yeast inh, tim10-1 inh, tim23-1 inh, TIM10 inh)
CC(=O)Nc1cccc(-c2cc(-c3c(Cl)cccc3Cl)no2)c1	NALP3 yeast inh 52.0, tim23-1 inh 61.4, TIM10 inh 44.0 | NALP3 confirm inactive | Casp1 ASC ctr 53.0 | NALP3 retest 51.6 | TIM10 conf inactive | tim23-1 conf 40.7
C=C1CCC2[C@](C)(CO)[C@H](O)CC[C@@]2(C)[C@@H]1/C=C/C1=CCOC1=O (stereo not given in full)	none
O=Cc1cn(-c2ccccc2)nc1-c1ccccc1	NALP3 yeast inh 60.3, tim23-1 inh 68.3, TIM10 inh 57.9 | NALP3 confirm 72.1 | Casp1 ASC ctr 60.0 | NALP3 retest 53.0 | TIM10 conf 63.8 | tim23-1 conf 69.5
Cc1csc2nc(O)c(C(=O)NCCC3=CCCCC3)c(=O)n12	NALP3 yeast inh 55.9, tim23-1 inh 65.6 | NALP3 confirm 74.6 | Casp1 ASC ctr inactive | NALP3 retest 55.1 | tim23-1 conf 44.1
CC(C)(C)NC(=O)CN1CCN(C(=O)CCl)CC1	none
NNC(=O)c1ccc(NS(=O)(=O)c2ccc(Br)cc2)cc1	none (no result: PfHsp90 set2)
CCCCCCCCCCCCCCCCn1cc[n+](C)c1	PfHsp90 set2 129.1, NALP3 yeast inh 61.3, tim10-1 inh 93.4, tim23-1 inh 55.5, TIM10 inh 66.8! | NALP3 confirm 71.6 | tim10-1 confirm 52.7 | TIM10 conf 58.2 | tim23-1 conf 63.0
CC1(C)CC(=O)C=C(c2cccc(Cl)c2O)C1	NALP3 yeast inh 71, tim23-1 inh 59 | NALP3 confirm 65 | Casp1 ASC ctr 75 | NALP3 retest 62 | tim23-1 conf 53
O=C(Nc1ccc2nc3n(c(=O)c2c1)CCCCC3)c1cc([N+](=O)[O-])ccc1F	NALP3 yeast inh 63, tim23-1 inh 68, TIM10 inh 48 | NALP3 confirm 80 | Casp1 ASC ctr 69 | NALP3 retest 56 | TIM10 conf 46 | tim23-1 conf 55
Cc1csc(NC(=O)c2ccc(C)c(S(=O)(=O)N3CCCCC3)c2)n1	none (no result: PfHsp90 set2)
CCOc1ccc(N2CC(O)=C(c3nc4ccccc4c(=O)[nH]3)C2=N)cc1	none
C/C(=N\NC(=O)c1cccc(Br)c1)c1ccccn1	NALP3 yeast inh 61.4, tim23-1 inh 51.7 | NALP3 confirm 83.9 | Casp1 ASC ctr 84.7 | NALP3 retest 69.0 | tim23-1 conf inactive
CCCn1nnc(NC(=O)c2sc3ccccc3c2Cl)n1	NALP3 yeast inh 51, tim23-1 inh 53 | NALP3 confirm 54 | Casp1 ASC ctr inactive | NALP3 retest inactive | tim23-1 conf 42
Cc1cc(C)c(NC(=O)CNC(=O)COC(=O)C2=COCCO2)c(C)c1	none
Cc1ccc(-c2csc(NC(=O)c3ccccc3F)c2C(=O)O)cc1	NALP3 yeast inh 71.4, tim10-1 inh 78.7, tim23-1 inh 83.5, TIM10 inh 73.8 | NALP3 confirm 85.8 | Casp1 ASC ctr 76.5 | NALP3 retest 63.5 | tim10-1 confirm 79.4 | TIM10 conf 83.8 | tim23-1 conf 88.4
Cc1ccccc1CN1[C@@H](CC2CCCCC2)COCCS1(=O)=O	none
O=C(c1ccccn1)c1conc1C(=O)c1ccc(Br)cc1	NALP3 yeast inh 69.1, tim10-1 inh 69.4, tim23-1 inh 77.6, TIM10 inh 72.4 | NALP3 confirm 82.8 | Casp1 ASC ctr 84.0 | NALP3 retest 60.2 | tim10-1 confirm 72.8 | TIM10 conf 62.7 | tim23-1 conf 87.2
O=C(Nc1ccc2c(c1)OCCO2)c1cccc(Cl)c1	NALP3 yeast inh 52.9, tim23-1 inh 51.5 | NALP3 confirm 70.3 | Casp1 ASC ctr inactive | NALP3 retest inactive | tim23-1 conf 57.0
COc1ccc(NC(=O)CN2C(=O)COc3ccccc32)cc1OC	none
Cc1ccc(NN2C(=O)C=C(c3ccc(Cl)cc3)C2=O)cc1	PfHsp90 set2 119.7, NALP3 yeast inh 95.2, tim23-1 inh 68.2, TIM10 inh 72.5 | NALP3 confirm inactive | TIM10 conf 59.0 | tim23-1 conf inactive
COC(=O)c1cc(NC(=O)CN(C)Cc2ccccc2)cc(C(=O)OC)c1	none
C=CC(=O)NC(C)(C)Cc1ccccc1	PfHsp90 set2 inconclusive
Cc1ccc(O)c(N=Nc2nccs2)c1	PfHsp90 set2 112, NALP3 yeast inh 90, tim23-1 inh 72, TIM10 inh 50 | NALP3 confirm 91 | Casp1 ASC ctr 99 | NALP3 retest 96 | TIM10 conf 68 | tim23-1 conf 71
CCc1ccn2cc(-c3cc(-c4ccccc4)no3)nc2c1	NALP3 yeast inh 81, tim23-1 inh 61, TIM10 inh 62 | NALP3 confirm 81 | Casp1 ASC ctr inactive | NALP3 retest inactive | TIM10 conf 56 | tim23-1 conf 81
CCN(CC)c1ccc2nc3ccc(N)cc3[n+](-c3ccccc3)c2c1	NALP3 yeast inh 51, tim10-1 inh 57, tim23-1 inh 59 | NALP3 confirm 51 | Casp1 ASC ctr inactive | NALP3 retest 52 | tim10-1 confirm 43 | tim23-1 conf 57
